Experimental data published in PubChem BioAssay (NCI).
The panel holds about 83,000 compounds, 20% with a hit somewhere; the sample as a whole holds those more often.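 Activity criterion: percent growth below 10, measured after cells in 96-well plates were exposed to a single compound concentration for 48 hours.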

Columns and labels:
Assay in all cases: NCI-60 one-dose screen, 48 h (100 = growth as untreated, 0 = no growth, -100 = all killed)
Conditions in all cases: 10 µM unless noted
[1] = test system: NCI-H23 lung
[2] = test system: NCI-H226 lung
[3] = test system: NCI-H322M lung
[4] = test system: HOP-62 NSCLC
[5] = test system: NCI-H460 lung
[6] = test system: 786-0 renal
[7] = test system: MDA-MB-231 breast
[8] = test system: SF-268 CNS
[9] = test system: SF-539 CNS
[10] = test system: U251 CNS
[11] = test system: UACC-62 melanoma
[12] = test system: SK-MEL-28 melanoma
[13] = test system: SN12C renal
[14] = test system: UO-31 renal
[15] = test system: OVCAR-8 ovarian
[16] = test system: OVCAR-3 ovarian
[17] = test system: MDA-MB-435 melanoma
[18] = test system: SW-620 colon
[19] = test system: MCF7 breast
[20] = test system: KM12 colon

Measured: growth

O=C(/C=C/c1ccccc1)N[C@@H](CO)Cc1cnc[nH]1
inactive: [1] 113% | [2] 94% | [3] 101% | [4] 101% | [5] 105% | [6] 103% | [7] 98.9% | [8] 101% | [9] 95.6% | [10] 101% | [11] 110% | [12] 99.4% | [13] 105% | [14] 98.2% | [15] 99.8% | [16] 112% | [17] 113% | [18] 106% | [19] 98.7% | [20] 105%

CC(=O)N1N=C(c2ccccc2)CC1c1sc(N(CCCl)CCCl)nc1Cl (stereo not given)
inactive: [1] 85.8% | [2] 89.1% | [3] 90.6% | [4] 90% | [5] 96.2% | [6] 99.7% | [7] 95.3% | [8] 94% | [9] 106% | [10] 92.6% | [11] 64.5% | [12] 108% | [13] 86.6% | [14] 80% | [15] 95.8% | [16] 96.4% | [17] 97.4% | [18] 96.8% | [19] 95% | [20] 95.8%

O=C(CCCN1CCC2(CC1)C(=O)NCN2c1ccc(F)cc1)c1ccc(F)cc1
inactive: [1] 98.2% | [2] 78.4% | [3] 90% | [4] 95.9% | [5] 96.8% | [6] 101% | [7] 98.1% | [8] 112% | [9] 93.2% | [10] 102% | [11] 90.5% | [12] 118% | [13] 98% | [14] 83.6% | [15] 97.8% | [16] 124% | [17] 109% | [18] 106% | [19] 85.9% | [20] 108%
